Measured values: PubChem BioAssay AID687028 (Broad Institute, 2013)
The whole screen tested about 1,400 compounds, of which about 55 (4%) were called active. The rule behind the calls is not given here. A selection follows. Results with a measured potency or affinity are listed apart.

Test: A549 cell toxicity, dose response, cytotoxicity control, plate reader, cherry-pick samples (AID 687028);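 note: cells incubated with compound for three days before reading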
Conditions: series mostly up to 19.5 µM; activity change, negative = toxicity: at the top concentration

| SMILES | activity change, negative = toxicity |
| --- | --- |
| Cn1cc(CC(=O)Nc2ccc(Nc3cccnc3)cc2)c2ccccc21 | -6.76% (inactive) |
| CCC(=O)N1CC[C@@H]2[C@H](CO)Nc3ccc(-c4cccc(C#N)c4)cc3[C@@H]21 | 2.79% (inactive) |
| O=S(=O)(c1ccc(F)cc1)N1CC[C@@H]2[C@H]1c1cc(-c3ccc(F)cc3)ccc1N[C@@H]2CO | -6.49% (inactive) |
| O=C(OCc1ccccc1)N1CCCC2CC1c1ccccc12 (configuration not stated) | 6.02% (inactive) |
| CCCCN(C(=O)c1ccc2c(c1)NC(=O)CS2)c1ccccc1 | 4.51% (inactive) |
| C[C@H](NC(=O)[C@@H]1CCCN1C(=O)OC(C)(C)C)c1ccccc1 | 0.406% (inactive) |
| CC1CCC(CN2CCN=C2Nc2ccccc2)CC1 (configuration not stated) | 5.22% (inactive) |
| COc1ccc(-c2oc3ccc(-c4cc(OC)c(OC)c(OC)c4)cc3c2-c2ccc(OC)nc2)cc1 | -4.28% (inactive) |
| COc1cc(-c2cnc3c(NC(C)=O)cc(-c4ccccc4CN(C)C)cn23)cc(OC)c1OC | 9.33% (inactive) |
| O=C(C1CCCN(S(=O)(=O)c2cccnc2)C1)N1CCN(c2ccccn2)CC1 (configuration not stated) | -1.36% (inactive) |
| CCC(C)CN1C(=O)CSCC1(C)C(=O)Nc1ccc2c(c1)OCCO2 (configuration not stated) | -3.44% (inactive) |
| C[C@H](CO)N1C[C@H](C)[C@@H](CN(C)C(=O)CCCN(C)C)OCCCC[C@H](C)Oc2ccc(NC(=O)CCCN(C)C)cc2C1=O | 5.67% (inactive) |
| COc1cccc(-c2ccc(C3[C@@H]4CN(S(=O)(=O)c5cn(C)cn5)C[C@H]3N4)cc2)c1 (some centres not stated) | 1.42% [at 21 µM] (inactive) |
| CS(=O)(=O)N1[C@@H]2CNC[C@H]1C2c1ccc(-c2ccccc2)cc1 (some centres not stated) | 4.12% (inactive) |
| O=C(NC1CCCCC1)[C@@H]1[C@@H](CO)[C@@H]2Cn3c(cccc3=O)[C@H]1N2Cc1cccnc1 | 2.63% (inactive) |
| CN(Cc1nccs1)C(=O)c1ccc(OC2CCN(Cc3ccccn3)CC2)cc1 | -2.25% (inactive) |
| COc1ccc(NC(=O)N[C@@H]2CC[C@@H](CCNS(=O)(=O)c3cccc(Cl)c3)O[C@@H]2CO)cc1 | 5.25% (inactive) |
| COc1ccc(NC(=O)N[C@H]2CC[C@@H](CCn3cc(C4(O)CCCC4)nn3)O[C@@H]2CO)cc1 | 4.25% (inactive) |
| Cc1ccc(OCC(=O)NC2CCSc3ccccc32)cc1 (configuration not stated) | 5.23% (inactive) |

| SMILES | activity change, negative = toxicity |
| --- | --- |
| O=C(NCCc1ccccc1)c1ccccc1NC(=O)C1CCCCC1C(=O)O (configuration not stated) | 2.25% (inactive) |
| CC1CC2=C(C(=O)O1)C(c1ccc(Cl)cc1)Nc1ccccc1N2 (configuration not stated) | 2.94% (inactive) |
| COc1ccc(C#Cc2ccc([C@H]3[C@@H](CO)N4CCCCN(S(=O)(=O)c5ccccc5)C[C@@H]34)cc2)cc1 | 0.141% (inactive) |
| C[C@H](CO)N1C[C@H](C)[C@@H](CN(C)Cc2ccc(Oc3ccccc3)cc2)Oc2ccc(NC(=O)Cn3cnnn3)cc2CC1=O | -2.24% (inactive) |
| C[C@H](CO)N1C[C@H](C)[C@@H](CN(C)C(=O)Cc2ccccc2)OCCCC[C@H](C)Oc2ccc(NS(=O)(=O)c3ccc(F)cc3)cc2C1=O | -0.634% (inactive) |
| Cc1ccc(S(=O)(=O)N(C)C[C@@H]2OCCCC[C@H](C)Oc3ccc(NS(=O)(=O)c4c(C)noc4C)cc3C(=O)N([C@@H](C)CO)C[C@@H]2C)cc1 | -0.321% (inactive) |
| C[C@@H]1CN([C@H](C)CO)C(=O)c2cc(NC(=O)c3ccncc3)ccc2O[C@@H](C)CCCCO[C@H]1CN(C)Cc1ccc(Cl)c(Cl)c1 | 0.429% (inactive) |
| C[C@@H]1CCCCO[C@@H](CN(C)S(C)(=O)=O)[C@H](C)CN([C@@H](C)CO)C(=O)c2cc(NS(=O)(=O)c3ccc(Cl)cc3)ccc2O1 | 16.8% (inactive) |
| C[C@@H]1CCCCO[C@@H](CN(C)Cc2ccccc2)[C@@H](C)CN([C@H](C)CO)C(=O)c2cc(NC(=O)c3ccccc3)ccc2O1 | -2.93% [at 21 µM] (inactive) |
| C[C@@H]1CCCCO[C@@H](CN(C)S(=O)(=O)c2ccc(F)cc2)[C@@H](C)CN([C@H](C)CO)C(=O)c2cc(NC(=O)Nc3ccc(C(F)(F)F)cc3)ccc2O1 | -4.87% [at 21 µM] (inactive) |
| C[C@@H]1CCCCO[C@@H](CN(C)C(=O)c2ccccc2)[C@@H](C)CN([C@@H](C)CO)C(=O)c2cc(NS(=O)(=O)c3ccc(F)cc3)ccc2O1 | 2.27% (inactive) |
| Cc1ccc(S(=O)(=O)N(C)C[C@@H]2OCCCC[C@H](C)Oc3ccc(NS(=O)(=O)c4c(C)noc4C)cc3C(=O)N([C@H](C)CO)C[C@H]2C)cc1 | -6.59% (inactive) |
| COc1ccccc1CN1[C@H](CO)[C@H]2c3ccccc3N(C(=O)c3ccncc3)C[C@H]21 | 1.88% [at 21 µM] (inactive) |
| COc1ccc(C)cc1N(CC(=O)Nc1ccc(S(=O)(=O)N2CCOCC2)cc1)S(C)(=O)=O | 2.83% (inactive) |
| CCOc1ccc(C(=O)Nc2ccc(CN3CCOCC3)cc2)cc1Br | 0.645% (inactive) |
| CCn1c(=O)n(CC)c2cc(N3CCCC3)c(NC(=O)c3ccc(C)cc3)cc21 | 4.36% (inactive) |
| Cc1ccccc1S(=O)(=O)N1C[C@@H](O)COC[C@@H]2O[C@H](CC(=O)N3CCCCC3)CC[C@H]21 | 2.8% (inactive) |
| C[C@@H]1CN([C@@H](C)CO)C(=O)Cc2cc(NS(=O)(=O)c3cn(C)cn3)ccc2O[C@H]1CN(C)Cc1ccc(C(=O)Nc2ccccc2N)cc1 | 14.2% (inactive) |
| CCCNC(=O)N1[C@H](CO)[C@@H](c2ccccc2)C12CN(C(=O)C1CCCCC1)C2 | 4.98% [at 21 µM] (inactive) |

| SMILES | activity change, negative = toxicity |
| --- | --- |
| O=C(CN1CCN(c2cccc(C(F)(F)F)c2)CC1)N(C1CCCC1)C1CCS(=O)(=O)C1 (configuration not stated) | -6.02% (inactive) |
| Cc1cc(OCC(=O)NC(Cc2ccc(Cl)cc2)C(=O)O)c2c(C)c(C)c(=O)oc2c1 (configuration not stated) | 1.6% (inactive) |
| CCc1nc(SCc2ccccc2C)n[nH]1 | 3.95% (inactive) |
| Cc1ccc(CCN2CC(C(=O)NCCc3ccccc3)CC2=O)cc1 (configuration not stated) | -1.28% (inactive) |
| Cc1noc(C)c1S(=O)(=O)Nc1cccc2c1O[C@H](CN(C)C(=O)NC(C)C)[C@H](C)CN([C@@H](C)CO)C2=O | 5.39% (inactive) |
| CC(C)C[C@@H](COc1ccccc1)N1CCN(Cc2ccccc2)CCC1=O | -4.31% (inactive) |
| COc1ccc(S(=O)(=O)Nc2ccc3c(c2)C(=O)N([C@@H](C)CO)C[C@H](C)[C@@H](CN(C)C(=O)Nc2ccc(C(F)(F)F)cc2)OCCCC[C@H](C)O3)cc1 | 8.07% (inactive) |
| C[C@H](CO)N1C[C@H](C)[C@@H](CN(C)C(=O)Nc2ccc(C(F)(F)F)cc2)OCCCC[C@H](C)Oc2ccc(NS(=O)(=O)c3ccc(F)cc3)cc2C1=O | 9.95% (inactive) |
| C[C@H](CO)N1C[C@H](C)[C@@H](CN(C)C(=O)Nc2ccc(C(F)(F)F)cc2)OCCCC[C@H](C)Oc2ccc(NS(=O)(=O)c3cccs3)cc2C1=O | -23% (inactive) |
| COc1ccc(NC(=O)N(C)C[C@H]2OCCCC[C@@H](C)Oc3ccc(NS(C)(=O)=O)cc3C(=O)N([C@H](C)CO)C[C@H]2C)cc1 | 4.29% (inactive) |
| COc1cccc(CNC(=O)[C@H]2[C@H](CO)[C@H]3Cn4c(ccc(-c5ccncc5)c4=O)[C@H]3N2C)c1 | -0.01% (inactive) |
| N#C[C@H]1[C@@H](c2ccc(C3=CCCCC3)cc2)[C@@H](CO)N1S(=O)(=O)c1cccc(F)c1 | 2.88% (inactive) |
| CCOc1ccc(NC(=O)CN(C)C(=O)c2ccccc2OCc2c(C)noc2C)cc1OCC | -0.912% (inactive) |
| COc1ccc(N2CCN(c3cc(C(=O)NC4CCCCC4)ncn3)CC2)cc1OC | 4.44% (inactive) |
| CC(C)(C)OC(=O)N[C@H]1C=C[C@@H](CC(=O)OCC(F)(F)F)C1 | 2.97% (inactive) |
| CCN(CC)c1ccc2cc(C(=O)NCc3ccc(F)cc3)c(=N)oc2c1 | -2.33% (inactive) |
| CC(=O)OCCCN(C)CC/C=C1/c2ccccc2CSc2ccccc21 | 1.09% (inactive) |
| CC(C)Oc1ccc(S(=O)(=O)N2CCOCC2)cc1NC(=O)Cc1ccsc1 | -1.5% (inactive) |
| Cc1ccccc1CN1CCN(CC(=O)NC(C)c2ccccc2)CC1 (configuration not stated) | 8.03% (inactive) |
